assay: compound effects on lung adenocarcinoma cell viability – A549, calcein-AM fluorescence, 48 h, basal, profiling panel (AID 1162); conditions: higher = more signal
Note: test concentration not given here.

For `CN(C)C(=O)[C@]1(CCC(=O)OC(C)(C)C)N=C(c2ccc(OCCCO)cc2)O[C@@H]1c1ccccc1N=[N+]=[N-]`, which z-score is on record?
The z-score was 0.0413.

With `[N-]=[N+]=NCc1ccccc1C[C@]1(C(=O)NCCN2CCOCC2)N=C(c2ccc(OCCCO)cc2)O[C@H]1c1ccccc1N=[N+]=[N-]` as the compound, how does the z-score read?
Its z-score is -0.872.

With `O=C1O[C@H](c2ccccc2)[C@H](c2ccccc2)N2[C@H]1[C@@H](C(=O)Nc1nc3ccccc3s1)[C@]1(C(=O)Nc3ccccc31)[C@H]2c1ccc(O)cc1` as the compound, how does the z-score read?
Its z-score is -0.167.

assay: compound effects on differentiated 3T3-L1 adipocyte viability – cell-based, 3T3-L1 adipocytes, calcein-AM fluorescence, 48 h, basal, profiling panel (AID 1163); conditions: 3T3-L1 adipocytes viability, higher = more signal

With `CN1CCC(CCCO)=CC1c1ccc(CN2CCCC2)cc1` (centres undefined) as the compound, how does the z-score read?
The z-score was 0.143.

With `C=C[C@H](C)[C@@H](O)c1ccc(O)c2ccccc12` as the compound, how does the z-score read?
The z-score was -0.69.

For `COCCOC(=O)N1C(=O)[C@@]2(c3cc(C#CC4=CCCCC4)ccc31)[C@H](C(=O)N1CCc3cc(OC)c(OC)cc3C1)[C@H]1C(=O)O[C@H](c3ccccc3)[C@H](c3ccccc3)N1[C@@H]2c1ccccc1OCCO`, which z-score is on record?
Its z-score is 0.299.

With `COC(=O)C1=CC(CCCO)=CC(C2CC2)N(Cc2sc3ccccc3c2Cl)C=C1C(=O)OC` (centres undefined) as the compound, how does the z-score read?
The z-score was 0.326.

With `NC(=O)NCC#Cc1ccc2c(c1)[C@]1(C(=O)N2)[C@H](C(=O)N2CCCCCCC2)[C@H]2C(=O)O[C@H](c3ccccc3)[C@H](c3ccccc3)N2[C@@H]1c1ccc(OCCO)cc1` as the compound, how does the z-score read?
Its z-score is -0.15.

Which z-score does the source give for `COc1ccccc1CN1C(=O)c2ccccc2[C@@H](C(=O)NCCN2CCOCC2)[C@@H]1c1ccc(CO)cc1` here?
The z-score was 0.0251.

Which z-score does the source give for `O=c1cccc(C=Cc2ccccc2)o1` here?
Its z-score is -0.601.

For `C=C[C@@H](COC(C)=O)N(Cc1ccc([N+](=O)[O-])cc1)S(=O)(=O)c1ccc(Br)cc1`, which z-score is on record?
The z-score was -0.306.

For `CC(C)C(=C=CC[C@@H](O)c1ccccc1OCCO)C[C@@H](O)c1ccccn1`, which z-score is on record?
Its z-score is 0.0388.

For `CCCCC=C[C@@H](NC(=O)c1ccc(C(=O)OC)cc1)c1ccccc1`, which z-score is on record?
Its z-score is -0.87.

For `O=c1oc(-c2ccccc2)nc2cc(Br)ccc12`, which z-score is on record?
Its z-score is 0.111.

For `C=CC(COC(C)=O)NS(=O)(=O)c1ccc(Br)cc1` (centres undefined), which z-score is on record?
Its z-score is -0.13.

For `CS(=O)(=O)CCOC(=O)C1=CC(CCCO)=CC(c2cccs2)N(Cc2cc3c(cc2Br)OCO3)C=C1C(=O)OCCS(C)(=O)=O` (centres undefined), which z-score is on record?
Its z-score is 0.46.

For `CCC[C@@H]1C=C(C(=O)O)[C@H](c2ccc(C)cc2)N1S(=O)(=O)c1ccc(C)cc1`, which z-score is on record?
Its z-score is 0.216.

For `CC(C)NC(=O)[C@@H]1c2ccccc2C(=O)N(Cc2ccccc2)[C@H]1c1ccc(CO)cc1`, which z-score is on record?
Its z-score is -0.46.

With `Cc1ccc(S[C@]2(C(=O)NCc3ccccc3)CC(=O)N(Cc3ccccc3)[C@@H]2c2ccc(CO)cc2)cc1` as the compound, how does the z-score read?
Its z-score is 0.147.

With `COC(=O)c1ccc(C(O)C2C=CC3C(=O)N(C)C(=O)C3N2NC(=O)OC(C)(C)C)o1` (centres undefined) as the compound, how does the z-score read?
Its z-score is -0.425.

For `COc1ccc(C(=O)Nc2cccc(CN3C(=O)[C@]4(O[C@H](CC(=O)N5CCC[C@H]5CO)[C@@H]([Si](C)(C)c5ccc(OC)cc5)[C@@H]4C)c4ccccc43)c2)cc1`, which z-score is on record?
The z-score was 0.902.

For `CC(C)Cc1ccc(CN2CC[C@@H](NS(=O)(=O)c3ccccc3)C2)cc1`, which z-score is on record?
The z-score was -0.568.

For `C=CCC(OC(C)=O)[C@@H]1[C@@H](N(Cc2cccc3ccccc23)C(=O)c2cccc3ccccc23)c2cc(OCCCO)ccc2N1C(=O)c1ccc2ccccc2n1` (some centres undefined), which z-score is on record?
Its z-score is 0.161.

For `COCCOC(=O)N1C(=O)[C@@]2(c3cc(C#CCNC(N)=O)ccc31)[C@H](c1ccc(OCCO)cc1)N1[C@H](c3ccccc3)[C@H](c3ccccc3)OC(=O)[C@H]1[C@@H]2C(=O)N1CCc2cc(OC)c(OC)cc2C1`, which z-score is on record?
Its z-score is 0.427.

For `O=C1C=CC(=O)[C@@H]2CC(COc3ccccc3)=C3[C@@H](CCc4ccccc4)OB(O)C[C@@H]3[C@H]12`, which z-score is on record?
Its z-score is -1.23.

For `[N-]=[N+]=NCc1ccccc1[C@@H]1OC(c2ccc(OCCCO)cc2)=N[C@]1(Cc1ccccc1N=[N+]=[N-])C(=O)NCc1ccccc1`, which z-score is on record?
The z-score was 0.0085.

Which z-score does the source give for `NCCCCCCNC(=O)[C@H]1C[C@H]2C(=O)NCC(=O)N2[C@H]1c1cccc(OCCO)c1` here?
The z-score was -0.143.

With `CCCCCN1CC=CC23O[C@@H]4/C=C\CCC(C)OC(=O)C4[C@H]2C(=O)N(CCCCCO)[C@@H]3C1=O` (some centres undefined) as the compound, how does the z-score read?
The z-score was 1.56.

Which z-score does the source give for `O=C(NCc1ccccc1)[C@]1(CCS(=O)(=O)c2ccccc2)N=C(c2ccc(OCCCO)cc2)O[C@@H]1c1ccccc1` here?
The z-score was 0.0335.

For `C=CC(=C)C1=CCO[C@@H]1[C@H]1CCCN1S(=O)(=O)c1ccccc1[N+](=O)[O-]`, which z-score is on record?
Its z-score is 1.19.

With `COc1ccc(C(=O)Nc2cccc(CN3C(=O)[C@@]4(O[C@@H](CCn5cc(CCO)nn5)[C@H]([Si](C)(C)c5ccc(OC)cc5)[C@H]4C)c4ccccc43)c2)cc1` as the compound, how does the z-score read?
Its z-score is -0.599.

With `CCCC[C@H]1OB(O)C[C@H]2C1=C(C)C[C@H]1C(=O)N(Cc3ccccc3)C(=O)[C@H]12` as the compound, how does the z-score read?
The z-score was 0.379.

Which z-score does the source give for `COc1ccc(NN2C(C(O)c3ccc(OC)c(OCc4ccccc4)c3)C=CC3C(=O)N(C4CCCCC4)C(=O)C32)cc1` (centres undefined) here?
The z-score was -0.714.

Which z-score does the source give for `COCC(=C=CC[C@H](O)c1ccc(OCCO)cc1)C[C@H](O)c1cc(Cl)cc(Cl)c1O` here?
Its z-score is 0.0622.

With `O=C/C=C/c1ccc2c(c1)OCO2` as the compound, how does the z-score read?
The z-score was 0.327.

Which z-score does the source give for `Cc1ccc(S[C@]2(C(=O)NCC(C)C)CC(=O)N(Cc3ccccc3Cl)[C@@H]2c2ccc(CO)cc2)cc1` here?
Its z-score is 0.114.

Which z-score does the source give for `CN(C)C(=O)[C@]1(CCC(=O)OC(C)(C)C)N=C(c2ccc(OCCCO)cc2)O[C@@H]1c1ccccc1N=[N+]=[N-]` here?
The z-score was 0.473.

For `[N-]=[N+]=NCc1ccccc1C[C@]1(C(=O)NCCN2CCOCC2)N=C(c2ccc(OCCCO)cc2)O[C@H]1c1ccccc1N=[N+]=[N-]`, which z-score is on record?
Its z-score is 0.233.

With `O=C1O[C@H](c2ccccc2)[C@H](c2ccccc2)N2[C@H]1[C@@H](C(=O)Nc1nc3ccccc3s1)[C@]1(C(=O)Nc3ccccc31)[C@H]2c1ccc(O)cc1` as the compound, how does the z-score read?
The z-score was 0.657.
